JMJD2A Tudor inh = JMJD2A Tudor domain (human) inhibition; AID 504339; O75164; actives 4.4% (n = 390,000); Potency, µM (doses to about 114 µM), actives largely listed as inhibitors; AlphaScreen JMJD2A-Tudor / H3K4me3 peptide binding; note: nearly all actives have a fitted effect of over 50% in size
PLK1 PBD inh = PLK1 (human) polo-box domain binding inhibition; AID 720504; Plk1 PBD binding of FITC phosphopeptide, fluorescence polarization; Potency, µM, usual class: inhibitors; actives 2.8% (n = 360,000); P53350; note: series mostly up to about 57 µM; nearly all actives have a fitted effect of over 65% in size
G9a inh = G9a (human) methyltransferase inhibition | G9a H3K9 monomethylation, AlphaScreen, 2 h | Potency, µM (titrated, usually from 102 µM), actives largely listed as inhibitors | actives 8.8% (n = 350,000) | AID 504332; note: nearly all actives have a fitted effect of over 75% in size
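Compounds were preincubated with 20 nM G9a for 15 min, after which biotinylated H3K9 peptide (500 nM) and SAM (20 uM) started a 2 h room-temperature reaction. Monomethylated product was quantified by antibody-based AlphaScreen chemiluminescence.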
HP1b binding inh = HP1-beta chromodomain-methylated histone interaction inhibition. Potency, µM (titrated, usually from 114 µM), hits mostly inhibitors. P83916. AlphaScreen HP1-beta / biotin-H3K9me3 peptide binding. actives 0.56% (n = 390,000); note: nearly all actives have a fitted effect of over 70% in size
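Compound inhibition of the preformed complex between 50 nM HP1-beta and 50 nM biotinylated H3K9me3 peptide was read by AlphaScreen. Buffer was PBS pH 7.4 with 0.01% Tween-20. Incubations ran 30 min at room temperature, with 10 ug/mL donor/acceptor beads.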
BAZ2B inh = inhibitors of human BAZ2B bromodomain; actives 4.4% (n = 360,000); Potency, µM (doses to about 114 µM), most hits filed as inhibitors; AID 504333; Q9UIF8; AlphaScreen BAZ2B-H3K14Ac peptide displacement; note: nearly all actives have a fitted effect of over 60% in size
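Inhibition is scored as reduced AlphaScreen emission. The BAZ2B/b-H3(5-23)K14Ac complex (50 nM each) in PBS pH 7.4, 0.01% Tween-20 meets compound (up to 110 uM) for 30 min at RT before bead addition.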
VDR inhibitor = vitamin D3 receptor (human) inhibition; P11473; VDR-SRC2-3 peptide fluorescence polarization, 2 h; Potency, µM, actives largely listed as inhibitors; actives 0.93% (n = 400,000); AID 504847
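The screen uses fluorescence polarization to detect compounds that interfere with recruitment of the SRC2-3 coactivator peptide to VDR; plates are read after 2 h at room temperature.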
Large screens that a line does not name were inactive. In the library only some 11% were active in any assay of this set; here they are far more common. Calls come from the whole dose curve; as a rule, active = well fitted curve in the direction sought with a large enough effect; inconclusive = small, poorly fitted or top-dose-only effect, or another doubt; inactive = no such curve, though single readings can be large; an effect the other way counts as inactive or inconclusive.

S=c1[nH]nc(-c2ccccc2)n1Cc1ccccc1	JMJD2A Tudor inh 11µM
CCOc1ccc2nc(NS(C)(=O)=O)sc2c1	PLK1 PBD inh inconclusive, G9a inh 7.08µM
Cc1ccc(CN(C(=O)COc2ccc(F)cc2)C2CCS(=O)(=O)C2)o1 (stereo not drawn)	none (no result: PLK1 PBD inh)
CC(C)n1cc(C(N)=S)c(=O)n(Cc2ccccc2)c1=O	G9a inh 50µM
NC(=O)c1ccc2c(c1)OCCO2	none
Cc1ccc(S(=O)(=O)NCCCNS(C)(=O)=O)cc1	none
Cc1nn(Cc2ccccc2)c(Cl)c1/C=C1\NC(=S)NC1=O	G9a inh 40µM
COc1cc(C2C(C(=O)c3ccc(C)o3)=C(O)C(=O)N2CCCn2ccnc2)cc(OC)c1OC (stereo not drawn)	BAZ2B inh inconclusive (no result: G9a inh)
Cc1cc(C(=O)NP(=O)(N2CCOCC2)N2CCOCC2)c(C)n1-c1ccc(Br)cc1	G9a inh 50.1µM, BAZ2B inh inconclusive
Cc1ccc2[nH]c(=O)c(C(c3nnnn3CCc3ccccc3)N3CCOCC3)cc2c1 (stereo not drawn)	G9a inh 7.94µM
Cc1ccc(-n2ncc3c(NCCc4ccccc4)ncnc32)cc1	none (no result: PLK1 PBD inh)
CC(C)N(C(=O)CSc1nc2c([nH]1)c(=O)n(C)c(=O)n2C)c1ccccc1	G9a inh 25µM
O=C(NCCCN1CCCCC1)c1sc2ncccc2c1-n1cccc1	none (no result: PLK1 PBD inh)
Cc1c(C2=CCN(S(=O)(=O)c3cccc(Cl)c3)CC2)c2ccccc2n1CC(=O)N1CCCC1	none (no result: PLK1 PBD inh)
COc1cc(C2NC(=O)C(C#N)=C(S)N2c2ccccc2)ccc1OC(C)C (stereo not drawn)	G9a inh inconclusive, VDR inhibitor 35µM
Clc1cc(Br)ccc1OCCCn1ccnc1	JMJD2A Tudor inh 22µM, G9a inh inconclusive, HP1b binding inh inconclusive, BAZ2B inh 50µM
Nc1ccc2nc(SCc3ccccc3F)sc2c1	JMJD2A Tudor inh 25µM, PLK1 PBD inh 15µM, G9a inh 22µM, HP1b binding inh inconclusive, BAZ2B inh inconclusive
Cc1ccccc1OCC(=O)NN1C(=O)C2C3C=CC(O3)C2C1=O (stereo not drawn)	G9a inh inconclusive
CCOC(=O)C1CCCN(S(=O)(=O)c2ccc(OC)cc2)C1 (stereo not drawn)	none
CN(C)S(=O)(=O)c1ccc(C(=O)Nc2ccc3nc(N4CCOCC4)sc3c2)cc1	none (no result: G9a inh, BAZ2B inh)
CC(C)n1c(SCC(=O)Nc2ccc(N3CCOCC3)cc2)nnc1-c1ccco1	JMJD2A Tudor inh 32µM
c1ccc2c(-c3nnc(SCc4cn5ccccc5n4)o3)c[nH]c2c1	G9a inh 8.91µM
COCCn1nnnc1C(c1cc2cc(C)cc(C)c2[nH]c1=O)N1CCN(c2ccccc2F)CC1 (stereo not drawn)	G9a inh 3.2µM
COc1cc(C(=O)NCC(c2cccs2)N2CCc3ccccc32)cc(OC)c1OC (stereo not drawn)	JMJD2A Tudor inh inconclusive
Cn1cc(C[C@H](NC(=O)OC(C)(C)C)C(=O)N[C@@H](CO)Cc2ccccc2)c2ccccc21	none (no result: G9a inh, BAZ2B inh)
COc1ccc(N2CCN(CCCNC(=O)Cn3c(=O)c4cccn4c4cccnc43)CC2)cc1	JMJD2A Tudor inh 50µM, G9a inh 40µM, BAZ2B inh 32µM
COc1cc2c(cc1OC)C(c1ccc([N+](=O)[O-])cc1)NC(=O)C2 (stereo not drawn)	none
CCCCNC(=O)CNC(=S)N(Cc1ccc(C)cc1)Cc1ccco1	G9a inh 28.2µM
COc1ccccc1N1CCN(C(=O)CN(Cc2ccccc2)S(C)(=O)=O)CC1	none
Cc1ccc(C)c(S(=O)(=O)c2nnn3c2nc(Nc2ccc(C)c(C)c2)c2ccccc23)c1	none (no result: PLK1 PBD inh)
Cc1cc(NC(=O)CN(C)CCOc2ccccc2)ccc1Br	JMJD2A Tudor inh 0.79µM, HP1b binding inh inconclusive, BAZ2B inh 35µM
O=C(Cn1c(=O)n(Cc2ccco2)c(=O)c2sc3ccccc3c21)Nc1ccccc1C(F)(F)F	none (no result: PLK1 PBD inh)
O=C(O)c1ccc(S(=O)(=O)N[C@@H](Cc2ccc(O)cc2)C(=O)O)cc1	BAZ2B inh inconclusive (no result: PLK1 PBD inh, HP1b binding inh, VDR inhibitor)
CCOC(=O)/C(C#N)=C/c1cc2ccccc2nc1N1CCOCC1	none
N#Cc1c2c(c(NCc3ccco3)n3c1nc1ccccc13)CCC2	none
COc1ccc(C(=O)Nc2nnc(C3=COCCO3)o2)cc1	JMJD2A Tudor inh 40µM, BAZ2B inh 16µM
Cc1c(NC(=O)C(CC(=O)O)NCc2ccco2)c(=O)n(-c2ccccc2)n1C (stereo not drawn)	JMJD2A Tudor inh 5µM, G9a inh inconclusive, BAZ2B inh 50µM
CCCCn1c(N)c(N(Cc2ccccc2OC)C(=O)COc2ccc(F)cc2Cl)c(=O)[nH]c1=O	none
Cc1ncc(CO)c(/C=N/Nc2cccc(Cl)n2)c1O	none
Cc1ccc(-n2nnnc2-c2cnoc2-c2cccc(F)c2)cc1	JMJD2A Tudor inh 16µM, PLK1 PBD inh 21µM, VDR inhibitor 50µM
Cc1ccc(NC(=O)COC(=O)c2ccc(-n3nc(C)cc3C)cc2)c(F)c1	none (no result: G9a inh, BAZ2B inh)
CCCCN(C)C(=O)C1CCN(Cc2cccc(OCc3ccccc3)c2)CC1	JMJD2A Tudor inh 40µM, G9a inh 13µM, BAZ2B inh inconclusive
Cc1cc(N/N=C/c2ccc(O)cc2)nc(NS(=O)(=O)c2ccccc2)n1	JMJD2A Tudor inh 56µM, G9a inh inconclusive, HP1b binding inh 71µM, BAZ2B inh 79µM
O=c1cc(C(F)(F)F)nc(-n2[nH]c3c(c2=O)CCCC3)[nH]1	G9a inh inconclusive, BAZ2B inh 2.51µM
Cc1ccc(OCC(=O)N(Cc2ccc(C)o2)C2CCS(=O)(=O)C2)cc1 (stereo not drawn)	JMJD2A Tudor inh inconclusive, PLK1 PBD inh 26.7µM, VDR inhibitor inconclusive
COc1ccc(C(=O)CSc2cc(C)[nH]c(=O)n2)cc1	JMJD2A Tudor inh inconclusive, G9a inh inconclusive, BAZ2B inh 50µM
CCn1c2ccccc2c2cc(CNCc3ccc(OC)cc3OC)ccc21	JMJD2A Tudor inh inconclusive, G9a inh 40µM, HP1b binding inh inconclusive, BAZ2B inh 45µM
Cc1ccc(O)c(CNn2cnnc2)c1	none

Source: PubChem BioAssay
